# From PubChem BioAssay (NCI)
# The panel holds about 83,000 compounds, 20% with a hit somewhere; the sample as a whole holds those more often.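 Step 1: grow cells in 96-well plates. Step 2: add test compound at a single concentration. Step 3: incubate 48 h. Step 4: record percent growth.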 Unmarked numbers belong to inactive results. Calls of active or inactive are those of the source. The calls were made as follows: active = growth percent below 10; inactive = the rest.
# How the values were obtained:
# Experiment in all cases: NCI-60 one-dose screen, 48 h (100 = growth as untreated, 0 = no growth, -100 = all killed)
# Details in all cases: 10 µM unless noted
# SR leukemia = test system: SR leukemia
# RPMI-8226 leukemia = test system: RPMI-8226 leukemia
# OVCAR-8 ovarian = test system: OVCAR-8 ovarian
# OVCAR-5 ovarian = test system: OVCAR-5 ovarian
# SK-OV-3 ovarian = test system: SK-OV-3 ovarian
# OVCAR-3 ovarian = test system: OVCAR-3 ovarian
# HS 578T breast = test system: HS 578T breast
# NCI/ADR-RES ovarian = test system: NCI/ADR-RES ovarian
# T-47D breast = test system: T-47D breast
# BT-549 breast = test system: BT-549 breast
# MDA-MB-435 melanoma = test system: MDA-MB-435 melanoma
# SW-620 colon = test system: SW-620 colon
# MCF7 breast = test system: MCF7 breast
# HCT-116 colon = test system: HCT-116 colon
# HCC-2998 colon = test system: HCC-2998 colon
# KM12 colon = test system: KM12 colon
# OVCAR-4 ovarian = test system: OVCAR-4 ovarian
# IGROV1 ovarian = test system: IGROV1 ovarian
Structure (SMILES),growth (SR leukemia),growth (RPMI-8226 leukemia),growth (OVCAR-8 ovarian),growth (OVCAR-5 ovarian),growth (SK-OV-3 ovarian),growth (OVCAR-3 ovarian),growth (HS 578T breast),growth (NCI/ADR-RES ovarian),growth (T-47D breast),growth (BT-549 breast),growth (MDA-MB-435 melanoma),growth (SW-620 colon),growth (MCF7 breast),growth (HCT-116 colon),growth (HCC-2998 colon),growth (KM12 colon),growth (OVCAR-4 ovarian),growth (IGROV1 ovarian)
C=C(C)[C@H]1CC/C(C)=C/CC[C@]2(C)O[C@H]2CC/C(COC(=O)[C@@H](OC(C)=O)[C@H](NC(=O)c2ccccc2)c2ccccc2)=C\[C@@H]1O,51.2%,54.8%,93.9%,106%,94.1%,104%,91%,88.1%,73.6%,97.1%,92.3%,105%,81.2%,89.6%,96.5%,99.6%,,
CN(C)C(C(N)=O)c1ccc(Cl)cc1 (centres undefined),98.5%,107%,,95.9%,98.5%,112%,103%,106%,102%,100%,101%,104%,106%,94.9%,102%,102%,102%,103%
COc1cc(OC)cc(C2C3=C(COC3=O)Nc3cc(OC)ccc32)c1 (centres undefined),8.35% (active),,8.63% (active),39.5%,-3.6% (active),-50% (active),68.1%,-18.6% (active),68.8%,-2.09% (active),-30% (active),26.6%,15.7%,1.55% (active),1.15% (active),-3.49% (active),,42.2%
O=c1nc2n(nc1/C=C/c1ccco1)CC(c1ccc(Cl)cc1)=NN2,45%,,67.9%,122%,93%,109%,116%,100%,49.7%,84.1%,110%,102%,22.2%,99%,110%,115%,95.3%,8.48% (active)
NC(=S)N/N=C(\c1ccc(Cl)cc1)C1CC1,,67.3%,70.9%,95.5%,92.8%,58.2%,99.6%,67.3%,30.6%,114%,93.8%,72%,18.5%,3.65% (active),102%,100%,68.2%,45.7%
NC(=S)N/N=C(/c1ccccc1)c1ccccc1N,,72.6%,64.7%,94.8%,108%,50.7%,97.2%,74.2%,43.7%,104%,90.4%,79.2%,39.7%,3.36% (active),113%,98.9%,78.5%,40.1%
COc1cc(NCCCN(CC(C)C)C2CCCC2)c2ncccc2c1,16.8%,35.5%,,96.3%,84.6%,52.6%,,71.8%,29.9%,75.6%,89.2%,41.4%,0.473% (active),37.8%,92.4%,93%,,50.6%
COc1cc2nc(-c3ccc(C(F)(F)F)cc3)cc(OCCN3CCC(O)CC3)c2cc1OC,,41.2%,80%,51%,85.4%,93.8%,79.1%,53.5%,74.9%,52.3%,94.4%,91.8%,93.1%,55.3%,77.9%,86.8%,88.3%,42.1%
CC(C)(C)OC(=O)N1CCN(c2ccc(N)cc2)C(=O)C1,81.2%,,107%,112%,109%,117%,105%,102%,106%,116%,106%,109%,91.9%,99.9%,102%,108%,108%,112%
Cc1ccc(O)c(C(=O)O)c1,,103%,112%,108%,106%,107%,108%,111%,106%,111%,111%,104%,104%,108%,110%,108%,122%,95.3%
Cn1c2c(Cl)c(Cl)ccc2c2cc(N)[nH]c(=O)c21,,94.9%,73.7%,66.2%,92.2%,86.2%,51.5%,74.6%,79.7%,64.2%,107%,77.8%,72.4%,83.1%,85%,94.2%,87.2%,54.7%
Cn1c(COC(=O)N2CCCCC2)nc2c(N3CCOCC3)nc(-c3ccccc3)nc21,,-29.5% (active),-6.61% (active),-79.8% (active),60.2%,-85.3% (active),-36.1% (active),-8.64% (active),-38.4% (active),-37.7% (active),-81.9% (active),-69.1% (active),-65.3% (active),-59.3% (active),-76.4% (active),-73.8% (active),-78.4% (active),-80.6% (active)
Cc1c(C(=O)NO)sc2ncnc(Nc3ccc(NC(=S)Nc4ccccc4)cc3)c12,110%,,103%,103%,121%,111%,105%,99.6%,113%,106%,101%,105%,95.3%,105%,99.9%,102%,105%,112%
COc1ccc(Cn2nc(-c3ccccc3)c3c2CCc2cnoc2-3)cc1,36%,,80.8%,102%,83.1%,87.4%,90.7%,66.7%,,82.1%,28.4%,83.2%,72.6%,65.4%,67.4%,56.8%,72.1%,86%
COc1ccc(-c2cnc(N)nc2-c2ccc(OC)cc2O)cc1,66.9%,,89.5%,102%,103%,108%,157%,85.7%,93.7%,115%,101%,95.7%,95.4%,80.4%,,45.5%,86.5%,83.8%
COc1ccc(Cn2nc3c(c2-c2cc(OC)c(OC)c(OC)c2)-c2oncc2CC3)cc1,25.5%,,107%,88%,94.7%,98%,116%,65.9%,,88.9%,0.861% (active),86%,69.9%,81.4%,77.5%,70.9%,86.8%,81.8%
c1ccc(-c2nnc(Nc3ccc4c(c3)OCCO4)o2)c(NCc2ccncc2)c1,10.9%,,20.2%,32.2%,-2.96% (active),-36.9% (active),64.4%,4.75% (active),52.7%,-15.1% (active),-34.6% (active),27.9%,20%,4.92% (active),-22.3% (active),-38.3% (active),35.5%,28.5%
COc1ccc(Cn2nc(-c3cc(OC)c(OC)c(OC)c3)c3c2CCc2cnoc2-3)cc1OC,1.81% (active),,79%,89.9%,47%,39.7%,72.5%,26.1%,65.8%,61.1%,-7.19% (active),48%,29.8%,,70.5%,54%,,63.4%
Cc1ccc(S(=O)(=O)Nc2ccc(Cl)cc2)cc1,,101%,102%,97.3%,112%,115%,100%,91.9%,106%,106%,101%,105%,93.7%,97.4%,104%,105%,89.7%,98.9%
